A selection: hits, their analogues and other compounds. The true share with any hit is near 5.5%.
ELG1 repair inh: ELG1-dependent DNA repair inhibition. Potency, µM (top dose mostly 46.1 µM), without a hit: at the highest dose activity change, negative = inhibition, usual class: inhibitors. actives 2.3% (n = 330,000). HEK293T ELG1-luciferase reporter, luminescence, 16 h; DNA damage induced by 5-fluorouridine; also: potency is read from the fitted curve at half-maximal effect; nearly all actives have a fitted effect of over 55% in size
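Luminescence from the luciferase reporter, measured 30 min after ONE-Glo reagent at room temperature, was the read-out. Beforehand, 2,000 cells per well were exposed for 16 hr at 37 °C to 5-fluorouridine together with compound or vehicle.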
Sfp inh: Sfp phosphopantetheinyl transferase inhibition; Q9F4F7; Biochemical Sfp PPTase activity, qHTS; Potency, µM, for inactives: largest response in the series, negative = inhibition, most hits filed as inhibitors; actives 3.5% (n = 310,000); AID 1490;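 also: the enzyme is Sfp with the accession as filed and its product quenches rhodamine fluorescence; potency is read from the fitted curve at half-maximal effect; 0% = enzyme reaction without inhibitor and -100% = no enzyme wells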
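Sfp 15 nM + cpd, 15 min RT; start w/ rhodamine-CoA 5 uM, BHQ-2-YbbR 12.5 uM (final); 50 mM Hepes pH 7.6, 10 mM MgCl2, 0.01% NP-40, 0.01% BSA; read 525/598 nm at 0 and 30 min.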
Giardia killer: kills Giardia lamblia. activity change, % at 7.66 µM, hits read low. actives 0.15% (n = 340,000). Giardia lamblia trophozoite viability; in the data active = activity change below about -80%; inconclusive = between about -30% and that limit;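 also: parasites exposed to compound for two days anaerobically before the ATP read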
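ATP-content bioluminescence gauges trophozoite survival. Cells (100/well) receive compound and incubate anaerobically for 48 hrs at 37 deg C; detection reagent follows for 15-30 min at room temperature.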
FBPA coupling cs: inhibits coupling enzyme system, counter-screen for aldolase hits | coupling enzyme system counterscreen, AmpLite Red fluorescence | activity change, negative = inhibition, % at 58.2 µM, hits read low | actives 0.67% (n = 290,000); in the data active = activity change below about -30%
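Coupling enzymes only (glyceraldehyde-3-phosphate) + compound, at 57.5 uM final, 10 min RT; add substrate/coupling/AmpLite Red mix, 20 min RT; fluorescence ex 525/em 598 nm. Actives flag coupling-system interference.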
Starred values were filed as active, the others as inactive; ? = inconclusive; · = no result given; ! = a repeat was not active. Unless noted, calls follow the shape of the dose curve; as a rule, active = well fitted curve in the direction sought with a large enough effect; inconclusive = small, poorly fitted or top-dose-only effect, or another doubt; inactive = no such curve, though single readings can be large; an effect the other way counts as inactive or inconclusive. Unless noted, % is scaled to controls: 0 for no effect and ±100 for the full control effect.

SMILES	ELG1 repair inh	Sfp inh	Giardia killer	FBPA coupling cs
CCN1CCc2c(sc(NC(=O)Cc3ccccc3)c2C(N)=O)C1	3%	4%	14	-1
COc1ccccc1-c1ocnc1C(=O)N1CCN(C(=O)C(c2ccccc2)c2ccccc2)CC1	-13%	89µM*	?	2
O=C(CN1CCc2ccccc2C1)Nc1ccccc1N1CCCCCC1	-3%	50µM*	9	-2
CCC(=O)Nc1cc(C(F)(F)F)ccc1N1CCOCC1	0%	6%	-2	1
NS(=O)(=O)c1ccc(CCNC(=O)COC(=O)C2CCC2)cc1	9%	10%	11	-7
COc1ccc(-c2nc3ccccc3c(C(=O)Nc3ccc(S(=O)(=O)Nc4cc(C)on4)cc3)c2C)cc1	13µM*	-8%	-9	2
CCOC(=O)C1C(C(=O)OC)=C(C2=CCCCC2)c2ccccc2N1S(=O)(=O)C(F)(F)F (stereo not given)	18µM*	10%	0	-3
CC(=O)N1C2(C=CC1(C)C(=O)NCc1cc(F)cc(C(F)(F)F)c1)CCCCC2 (stereo not given)	·	21%	·	-5
CCCCn1c(/C=C/c2ccco2)nc2ccccc21	?	-25%	2	-5
COc1cc(C(=O)OCC(=O)Nc2c(F)cccc2F)cc(OC)c1C	19%	7%	-8	-1
Cc1snc2sc(C(=O)c3ccc(F)cc3)c(N)c12	?	40µM*	-6	-12
COCCCNC(=O)C1Cc2cc(S(=O)(=O)N3CCCC3)ccc2N1C(C)=O (stereo not given)	-1%	9%	11	·
CCOCc1nnc(NC(=O)c2cc(Cl)ccc2OC)s1	7%	35µM*	-13	2
Cc1c(NC(=O)CSc2ccc(Cl)cc2)cccc1-c1nc2ncccc2o1	9.2µM*	-19%	10	-5
CCC(CC)c1nnc(NC(=O)CN2C(=O)NC3(CCCC3)C2=O)s1	8%	13%	7	·
CCc1nnc(NC(=O)c2ccc(OC)c(S(=O)(=O)N3CCCC3)c2)s1	-15%	·	10	·
CCOC(=O)c1c(C)[nH]c(C)c1S(=O)(=O)N1CCN(c2cccc(C)c2)C(C)C1 (stereo not given)	-23%	-3%	-22	-4
Cc1nc2ccc(Cl)cc2nc(C)/c1=N\O	?	1%	-1	-33*
CC(C)Oc1ccc(S(=O)(=O)N2CCOCC2)cc1NC(=O)CN1C(=O)NC2(CCCC2)C1=O	4%	9%	3	·
CSc1cccc(NS(=O)(=O)c2cn(C)cn2)c1	20%	-2%	?	-3
Cc1cc(C(C)(C)C)cc(C)c1CCNC(=O)c1c(C)noc1C	15%	·	5	·
CCOc1ccc(/C=C/C(=O)c2ccc(-c3ccccc3)cc2)cc1	3%	2%	14	-2
O=C(Nc1ccc2[nH]c(=S)sc2c1)c1ccccc1	?	50µM*	-2	2
O=[N+]([O-])c1ccc(/C=N/Nc2ccc3ccccc3c2)o1	?	-20%	?	2
CCOC(=O)c1cnc(SC2CCc3ccccc3C2=O)nc1N (stereo not given)	?	56µM*	0	-21
SMILES	ELG1 repair inh	Sfp inh	Giardia killer	FBPA coupling cs
CCOc1nc(NCCO)nc(Nc2ccc([N+](=O)[O-])cc2)n1	10µM*	-10%	-1	1
COc1cc(OC)cc(-c2nnc(SCC(=O)N(C(C)C)C(C)C)o2)c1	-13%	1%	2	2
CCOc1ccc(CNC(=O)Nc2ccccc2)cc1	?	-7%	-12	-1
CCCC(=O)N(c1ccc2oc(=O)sc2c1)S(=O)(=O)c1ccccc1	-2%	14µM*	4	1
N#Cc1c(NC(=O)CSc2nc(N)cc(=O)[nH]2)sc2c1CCCCCC2	?	22%	-11	3
CC(=O)Nc1sc2c(c1C#N)CCCC2	·	6%	-12	0
COCCCn1c(=N)c(C(N)=S)cc2c(=O)n3cccc(C)c3nc21	·	·	2	·
Cc1cc(F)ccc1OC1C=CC(c2ccc3c(c2)OCO3)OC1CO (stereo not given)	·	9%	·	0
OCCCNC(=S)Nc1ccc2nc(-c3ccccn3)c(-c3ccccn3)nc2c1	12%	-13%	2	-33*
C/C=C/C=C\C(=O)Nc1cccc(C2=NOC3(C2)C[C@H](C(N)=O)N(C(=O)/C=C/C)C3)c1 (stereo not given in full)	?	22µM*	-8	0
Cc1cc(C)c(S(=O)(=O)NCC23C=CC(O2)C2C(=O)N(c4ccccc4)C(=O)C23)c(C)c1 (stereo not given)	2%	28µM*	-29	·
COc1cccc(NC(=O)/C=C/c2ccc([N+](=O)[O-])cc2)c1	?	50µM*	-5	-7
COc1cc(OC)cc(C(=O)NC2CC3CCC(C2)N3C)c1 (stereo not given)	1%	·	4	·
CC(=O)Oc1cccc2c1C(=O)C1CC=CC(OC(C)=O)C1C2=O (stereo not given)	·	·	-23	·
CCOC(=O)c1nn(-c2ccc(Cl)cc2)c(C)cc1=O	16%	19%	12	1
Fc1cccc(NC(=S)Nc2cccnc2)c1	-3%	35µM*	0	3
C#CCCCO/N=C1/C[C@@H](O)[C@@H](O)[C@@H]2[C@@H]3C(=O)N([C@@H](C)c4ccccc4)C(=O)[C@H]3CC[C@H]12	·	13%	·	-3
CCOC(=O)c1ccc(NC(=O)c2sc3nc4n(c(=O)c3c2C)CCC4)cc1	23µM*	-17%	-8	1
Cc1cc(N2CCN(C)CC2)ccc1NC(=O)c1c2c(nc3ccccc13)CCN(Cc1ccccc1)C2	?	5%	-6	2
Cc1ccc2c(c1)c(=O)c1c3n2CCN(C(=O)CCl)C3CC1 (stereo not given)	?	79µM*	-24	-42*
Cc1nc(-c2ccc(Cl)cc2)sc1C1(C)CC(c2cccnc2)=NO1 (stereo not given)	?	56µM*	-3	-14
Cc1ncoc1C(=O)Nc1nccs1	16%	-29%	9	0
CCOc1cc(N2CCOCC2)c(OCC)cc1NCC(=O)N1CCN(Cc2ccccc2)CC1	8.2µM*	56µM*	-6	-20
NC(=O)c1c(NC(=S)Nc2ccccc2)sc2c1CCCC2	?	56µM*	-4	2
C/C(=C\c1ccc(Br)cc1)C(=O)c1c(C)cc(C)[nH]c1=O	15µM*	-1%	-10	1
SMILES	ELG1 repair inh	Sfp inh	Giardia killer	FBPA coupling cs
C=CCn1c(=O)/c(=C/c2ccc(O)cc2)s/c1=C(/C#N)c1nnc2n1CCCCC2	?	-6%	-6	0
COCCNc1nc(-c2cc(C)n(CCc3ccc(OC)cc3)c2C)cs1	?	40µM*	7	-20
O=C(Nc1ccccc1)/C(=C\c1ccc(F)cc1)NC(=O)c1ccco1	16%	21%	22	1
CC(C)Cc1nnc(NC(=O)C2CC(=O)N(c3ccc4c(c3)OCCO4)C2)s1 (stereo not given)	-27%	·	1	·
COc1ccc(-c2nc3cnc(OC)nc3n(-c3ccc(OC)cc3)c2=O)cc1	·	0%	·	5
CC(C)[C@@H](N)C(=O)O	·	-20%	·	0
COc1ccc2cc(-c3cc(C(=O)O)c4ccccc4n3)ccc2c1	?	9%	-105*	6
Cc1ccc(Cn2c(/C=C/c3ccco3)nc3ccccc32)cc1	?	?	4	-2
Cc1ccc(SCC(=O)Nc2ccc(N3CCOCC3)cc2)cc1C	-2%	·	0	·

Source: PubChem (National Center for Advancing Translational Sciences (NCATS))
